Residue numbers refer to the chain shown, from its start.
Experiments:
Assay in all cases: PBM; 200 nM protein, PBS
Settings in all cases: dsDNA, one strand shown
HOXB4 [1] = target: HOXB4 (Homo sapiens, UniProt P17483 148-234)
VENTX [2] = target: T1, VENTX (Homo sapiens, UniProt O95231 78-163, R121Q)
T1 sequence: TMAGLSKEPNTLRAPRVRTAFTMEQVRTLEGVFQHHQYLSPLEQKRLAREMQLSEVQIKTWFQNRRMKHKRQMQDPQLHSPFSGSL

HOXB9 [3] = target: HOXB9 (Homo sapiens, UniProt P17482 171-250, T197M)
SIX6 [4] = target: T2, SIX6 (Homo sapiens, UniProt O95475 114-200, L167I)
T2 sequence: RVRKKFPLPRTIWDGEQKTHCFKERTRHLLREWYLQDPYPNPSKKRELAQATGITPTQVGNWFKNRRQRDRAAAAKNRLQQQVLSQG

VENTX [5] = target: T3, VENTX (Homo sapiens, UniProt O95231 78-163)
T3 sequence: T1 sequence with Q44R

SIX6 [6] = target: T4, SIX6 (Homo sapiens, UniProt O95475 114-200, L143V)
T4 sequence: T2 sequence with L30V, I54L

HOXA7 [7] = target: HOXA7 (Homo sapiens, UniProt P31268 116-202)
ALX4 [8] = target: ALX4 (Homo sapiens, UniProt Q9H161 200-286)
PAX4 [9] = target: T5, PAX4 (Homo sapiens, UniProt O43316 9-242, R200K)
T5 sequence: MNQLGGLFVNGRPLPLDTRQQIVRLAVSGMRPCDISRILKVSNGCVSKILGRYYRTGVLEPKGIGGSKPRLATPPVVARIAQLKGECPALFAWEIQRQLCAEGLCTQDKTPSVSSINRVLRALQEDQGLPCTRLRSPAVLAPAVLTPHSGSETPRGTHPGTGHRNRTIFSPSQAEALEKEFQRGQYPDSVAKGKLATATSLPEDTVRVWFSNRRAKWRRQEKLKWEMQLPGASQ

SIX6 [10] = target: T6, SIX6 (Homo sapiens, UniProt O95475 114-200, H141N)
T6 sequence: T2 sequence with H28N, I54L

SIX6 [11] = target: T7, SIX6 (Homo sapiens, UniProt O95475 114-200, T165P)
T7 sequence: T2 sequence with T52P, I54L

VENTX [12] = target: T8, VENTX (Homo sapiens, UniProt O95231 78-163, Y115F)
T8 sequence: T1 sequence with Y38F, Q44R

PAX4 [13] = target: T9, PAX4 (Homo sapiens, UniProt O43316 9-242)
T9 sequence: T5 sequence with K192R

SIX6 [14] = target: T10, SIX6 (Homo sapiens, UniProt O95475 114-200, L167M)
T10 sequence: T2 sequence with I54M

SIX6 [15] = target: T11, SIX6 (Homo sapiens, UniProt O95475 114-200, L143M)
T11 sequence: T2 sequence with L30M, I54L

SIX6 [16] = target: T12, SIX6 (Homo sapiens, UniProt O95475 114-200, L143I)
T12 sequence: T2 sequence with L30I, I54L

ALX4 [17] = target: ALX4 (Homo sapiens, UniProt Q9H161 200-286, Q225E)
SIX6 [18] = target: T13, SIX6 (Homo sapiens, UniProt O95475 114-200, T165G)
T13 sequence: T2 sequence with T52G, I54L

HOXB9 [19] = target: HOXB9 (Homo sapiens, UniProt P17482 171-250)
SIX6 [20] = target: T14, SIX6 (Homo sapiens, UniProt O95475 114-200, T139Q)
T14 sequence: T2 sequence with T26Q, I54L

HOXB4 [21] = target: HOXB4 (Homo sapiens, UniProt P17483 148-234, V174I)
SIX6 [22] = target: T15, SIX6 (Homo sapiens, UniProt O95475 114-200, T165A)
T15 sequence: T2 sequence with T52A, I54L

PAX4 [23] = target: T16, PAX4 (Homo sapiens, UniProt O43316 9-242, R200Q)
T16 sequence: T5 sequence with K192Q

PAX4 [24] = target: T17, PAX4 (Homo sapiens, UniProt O43316 9-242, F177V)
T17 sequence: T5 sequence with F169V, K192R

SIX6 [25] = target: T18, SIX6 (Homo sapiens, UniProt O95475 114-200, L167V)
T18 sequence: T2 sequence with I54V

PAX4 [26] = target: T19, PAX4 (Homo sapiens, UniProt O43316 9-242, F177Y)
T19 sequence: T5 sequence with F169Y, K192R

PROP1 [27] = target: PROP1 (Homo sapiens, UniProt O75360 56-141)
SIX6 [28] = target: T20, SIX6 (Homo sapiens, UniProt O95475 114-200)
T20 sequence: T2 sequence with I54L

PROP1 [29] = target: PROP1 (Homo sapiens, UniProt O75360 56-141, R99H)
SIX6 [30] = target: T21, SIX6 (Homo sapiens, UniProt O95475 114-200, T165I)
T21 sequence: T2 sequence with T52I, I54L

HOXB9 [31] = target: HOXB9 (Homo sapiens, UniProt P17482 171-250, R186Q)
PROP1 [32] = target: PROP1 (Homo sapiens, UniProt O75360 56-141, F88S)
PAX4 [33] = target: T22, PAX4 (Homo sapiens, UniProt O43316 9-242, R227W)
T22 sequence: T5 sequence with K192R, R219W

HOXA7 [34] = target: HOXA7 (Homo sapiens, UniProt P31268 116-202, W177C)
SHOX [35] = target: SHOX (Homo sapiens, UniProt O15266 103-189)
SHOX [36] = target: SHOX (Homo sapiens, UniProt O15266 103-189, R173C)
Sequence of SHOX (Homo sapiens, UniProt O15266 103-189, R173C) (O15266 103-189 R173C): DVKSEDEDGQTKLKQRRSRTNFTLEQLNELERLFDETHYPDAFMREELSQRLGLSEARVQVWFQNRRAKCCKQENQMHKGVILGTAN

Sequence of HOXB4 (Homo sapiens, UniProt P17483 148-234) (P17483 148-234): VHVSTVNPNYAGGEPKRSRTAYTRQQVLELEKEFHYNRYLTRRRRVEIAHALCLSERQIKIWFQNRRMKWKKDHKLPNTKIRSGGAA
Sequence of HOXB4 (Homo sapiens, UniProt P17483 148-234, V174I) (P17483 148-234 V174I): as the sequence (P17483 148-234) above, with V27I counted along it
Sequence of ALX4 (Homo sapiens, UniProt Q9H161 200-286) (Q9H161 200-286): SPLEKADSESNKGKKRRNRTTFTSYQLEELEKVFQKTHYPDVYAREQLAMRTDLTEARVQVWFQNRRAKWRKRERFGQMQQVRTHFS
Sequence of HOXB9 (Homo sapiens, UniProt P17482 171-250, R186Q) (P17482 171-250 R186Q): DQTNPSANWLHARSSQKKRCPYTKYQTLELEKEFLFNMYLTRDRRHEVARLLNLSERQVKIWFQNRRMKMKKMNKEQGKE
Sequence of ALX4 (Homo sapiens, UniProt Q9H161 200-286, Q225E) (Q9H161 200-286 Q225E): as the sequence (Q9H161 200-286) above, with Q26E counted along it
Sequence of SHOX (Homo sapiens, UniProt O15266 103-189) (O15266 103-189): as the sequence (O15266 103-189 R173C) above, with C71R counted along it
Sequence of PROP1 (Homo sapiens, UniProt O75360 56-141, F88S) (O75360 56-141 F88S): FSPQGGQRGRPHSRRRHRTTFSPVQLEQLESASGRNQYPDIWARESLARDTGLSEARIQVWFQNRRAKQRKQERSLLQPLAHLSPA
Sequence of PROP1 (Homo sapiens, UniProt O75360 56-141) (O75360 56-141): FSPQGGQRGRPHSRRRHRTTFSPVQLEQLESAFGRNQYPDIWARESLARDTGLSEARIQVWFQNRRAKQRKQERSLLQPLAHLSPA
Sequence of PROP1 (Homo sapiens, UniProt O75360 56-141, R99H) (O75360 56-141 R99H): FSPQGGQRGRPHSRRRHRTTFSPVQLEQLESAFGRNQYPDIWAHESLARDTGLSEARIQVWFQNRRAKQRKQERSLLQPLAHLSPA
Sequence of HOXA7 (Homo sapiens, UniProt P31268 116-202, W177C) (P31268 116-202 W177C): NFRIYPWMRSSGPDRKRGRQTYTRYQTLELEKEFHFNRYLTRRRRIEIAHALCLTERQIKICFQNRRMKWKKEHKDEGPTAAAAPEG
Sequence of HOXB9 (Homo sapiens, UniProt P17482 171-250, T197M) (P17482 171-250 T197M): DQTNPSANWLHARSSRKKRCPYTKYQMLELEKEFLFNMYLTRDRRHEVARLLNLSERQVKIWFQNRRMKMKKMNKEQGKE
Sequence of HOXB9 (Homo sapiens, UniProt P17482 171-250) (P17482 171-250): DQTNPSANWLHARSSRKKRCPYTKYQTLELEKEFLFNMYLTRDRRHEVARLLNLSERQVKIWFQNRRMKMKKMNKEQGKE
Sequence of HOXA7 (Homo sapiens, UniProt P31268 116-202) (P31268 116-202): as the sequence (P31268 116-202 W177C) above, with C62W counted along it

## CGTCCCGC
HOXB4 [1]
  binding signal: 7.48 upbm affinity estimate (log intensity, higher = more binding, comparable within an allelic series)
VENTX [2]
  binding signal: 7.82 upbm affinity estimate (log intensity, higher = more binding, comparable within an allelic series)
HOXB9 [3]
  binding signal: 8.41 upbm affinity estimate (log intensity, higher = more binding, comparable within an allelic series)
SIX6 [4]
  binding signal: 8.81 upbm affinity estimate (log intensity, higher = more binding, comparable within an allelic series)
VENTX [5]
  binding signal: 7.89 upbm affinity estimate (log intensity, higher = more binding, comparable within an allelic series)
SIX6 [6]
  binding signal: 8.68 upbm affinity estimate (log intensity, higher = more binding, comparable within an allelic series)
HOXA7 [7]
  binding signal: 8.5 upbm affinity estimate (log intensity, higher = more binding, comparable within an allelic series)
ALX4 [8]
  binding signal: 8 upbm affinity estimate (log intensity, higher = more binding, comparable within an allelic series)
PAX4 [9]
  binding signal: 9.13 upbm affinity estimate (log intensity, higher = more binding, comparable within an allelic series)
SIX6 [10]
  binding signal: 8.86 upbm affinity estimate (log intensity, higher = more binding, comparable within an allelic series)
SIX6 [11]
  binding signal: 8.88 upbm affinity estimate (log intensity, higher = more binding, comparable within an allelic series)
VENTX [12]
  binding signal: 7.87 upbm affinity estimate (log intensity, higher = more binding, comparable within an allelic series)
PAX4 [13]
  binding signal: 9.17 upbm affinity estimate (log intensity, higher = more binding, comparable within an allelic series)
SIX6 [14]
  binding signal: 8.79 upbm affinity estimate (log intensity, higher = more binding, comparable within an allelic series)
SIX6 [15]
  binding signal: 8.75 upbm affinity estimate (log intensity, higher = more binding, comparable within an allelic series)
SIX6 [16]
  binding signal: 8.79 upbm affinity estimate (log intensity, higher = more binding, comparable within an allelic series)
ALX4 [17]
  binding signal: 8.06 upbm affinity estimate (log intensity, higher = more binding, comparable within an allelic series)
SIX6 [18]
  binding signal: 8.8 upbm affinity estimate (log intensity, higher = more binding, comparable within an allelic series)
HOXB9 [19]
  binding signal: 8.35 upbm affinity estimate (log intensity, higher = more binding, comparable within an allelic series)
SIX6 [20]
  binding signal: 8.84 upbm affinity estimate (log intensity, higher = more binding, comparable within an allelic series)
HOXB4 [21]
  binding signal: 7.45 upbm affinity estimate (log intensity, higher = more binding, comparable within an allelic series)
SIX6 [22]
  binding signal: 8.8 upbm affinity estimate (log intensity, higher = more binding, comparable within an allelic series)
PAX4 [23]
  binding signal: 9.15 upbm affinity estimate (log intensity, higher = more binding, comparable within an allelic series)
PAX4 [24]
  binding signal: 9.15 upbm affinity estimate (log intensity, higher = more binding, comparable within an allelic series)
SIX6 [25]
  binding signal: 8.87 upbm affinity estimate (log intensity, higher = more binding, comparable within an allelic series)
PAX4 [26]
  binding signal: 9.19 upbm affinity estimate (log intensity, higher = more binding, comparable within an allelic series)
PROP1 [27]
  binding signal: 6.64 upbm affinity estimate (log intensity, higher = more binding, comparable within an allelic series)
SIX6 [28]
  binding signal: 8.76 upbm affinity estimate (log intensity, higher = more binding, comparable within an allelic series)
PROP1 [29]
  binding signal: 6.65 upbm affinity estimate (log intensity, higher = more binding, comparable within an allelic series)
SIX6 [30]
  binding signal: 8.78 upbm affinity estimate (log intensity, higher = more binding, comparable within an allelic series)
HOXB9 [31]
  binding signal: 8.38 upbm affinity estimate (log intensity, higher = more binding, comparable within an allelic series)
PROP1 [32]
  binding signal: 6.67 upbm affinity estimate (log intensity, higher = more binding, comparable within an allelic series)
PAX4 [33]
  binding signal: 9.22 upbm affinity estimate (log intensity, higher = more binding, comparable within an allelic series)
HOXA7 [34]
  binding signal: 8.32 upbm affinity estimate (log intensity, higher = more binding, comparable within an allelic series)

## CGGCGAGC
HOXB4 [1]
  binding signal: 7.79 upbm affinity estimate (log intensity, higher = more binding, comparable within an allelic series)
SHOX [35]
  binding signal: 7.05 upbm affinity estimate (log intensity, higher = more binding, comparable within an allelic series)
HOXB4 [21]
  binding signal: 7.74 upbm affinity estimate (log intensity, higher = more binding, comparable within an allelic series)
SHOX [36]
  binding signal: 7.11 upbm affinity estimate (log intensity, higher = more binding, comparable within an allelic series)

Source: PMC11006913
